# Test results as given in PubChem BioAssay AID504546 (Broad Institute, 2011).
# Inconclusive results are not listed. Active and inactive are the calls of the source.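 The calls were made as follows: active = every repeat run fits a falling-signal curve with half-maximal potency within ten times top tested dose; inconclusive = runs disagree, or flat moderate drop, or poor fit; inactive = every run inactive, including signal moving upward.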
# Assay: ADP-Glo luciferase signal interference – biochemical, luminescence, cherry-picked samples, set 2, artefact control for CDK5 inhibitor project, dose response (AID 504546)
# Conditions: ADP-Glo detection reagent counter screen, 5 uM ADP; series mostly up to 30 µM
row,Compound,outcome
1,CC(C)C[C@H](CO)Nc1nc(N(C)c2cccc(Cl)c2)c2ncn(C(C)C)c2n1,inactive
2,O=C(O)c1ccc(/C=N/Nc2ccc(C(F)(F)F)cn2)cc1,inactive
3,N#Cc1c(N)n(C2OC(CO)C(O)C2O)c2ncnc(N)c12 (stereo not given),inactive
4,O=C(NNC(=O)c1cccs1)c1ccccc1,inactive
5,CC(C)n1cnc2c(Nc3ccc(C(=O)O)cc3)nc(Cl)nc21,inactive
6,COc1ccc(Nc2nc(N)c(C(=O)c3ccc(F)cc3)s2)cc1,inactive
7,CC(C)(C)C(=O)c1sc(Nc2ccccc2)nc1N,inactive
8,COc1ccc2nc(C(F)(F)C(F)(F)F)c(C#N)c(N)c2c1,inactive
9,Cc1nc(Nc2ccccc2)sc1C(=O)c1ccccc1,inactive
10,Oc1ccc(/C=N/Nc2nccnc2Cl)c(O)c1,inactive
11,CCC(C)(C)C1CCc2[nH]nc(C(=O)NCCN3CCOCC3)c2C1 (stereo not given),inactive
12,Clc1cccc(Cl)c1/C=N/Nc1c(Cl)cncc1Cl,inactive
13,COc1cccc(OC)c1C(=O)N1CCN(c2ccccn2)CC1,inactive
14,CCc1ncc(/C=C2\C(=O)Nc3ccccc32)[nH]1,inactive
15,CC(C)n1cnc2c(Nc3cccc(Cl)c3)nc(NCCCO)nc21,inactive
16,C=CCNc1nc(N)c(C(=O)c2ccc3c(c2)OCO3)s1,inactive
17,Oc1cc2c(cc1O)C1c3ccc(O)c(O)c3OCC1(O)C2 (stereo not given),inactive
18,O=C(Nc1csc(Cc2c(Cl)cccc2Cl)n1)NN1CCOCC1,inactive

row,Compound,outcome
1,Cc1ncc(CO)c(/C=N/Nc2ccc(C(F)(F)F)cn2)c1O,inactive
2,O=C(Cc1ccc(O)cc1)NCCNC(=S)NCc1ccccc1,inactive
3,CCCn1c(NC(=O)c2cccc(S(=O)(=O)N3CCCC3)c2)nc2ccccc21,inactive
4,O=C1NCCCc2c1oc1ccc(O)cc21,inactive
5,CC(C)C[C@H](CO)Nc1nc(Nc2cccc(Cl)c2)c2ncn(C(C)C)c2n1,inactive
6,COc1ccc2nc3c(cc2c1)c(NC(=O)CC(C)C)nn3CC(C)C,inactive
7,Clc1cnc(N/N=C/c2ccncc2)c(Cl)c1,inactive
8,OCCCNc1nccc(-c2cc(Nc3cccc(Cl)c3)ncn2)n1,inactive
9,CC(C)=CCNc1ncnc2c1c(C#N)cn2C1OC(CO)C(O)C1O (stereo not given),inactive
10,COc1ccc(Nc2nccc(-c3ccc([N+](=O)[O-])cc3)n2)cc1,inactive
11,O=C(c1ccc(F)cc1)c1cnc(Nc2ccccc2)s1,inactive
12,O=C(O)c1ccc(/C=N/Nc2ncc(C(F)(F)F)cc2Cl)cc1,inactive
13,O=C(c1ccc2c(c1)OCCO2)N1CCN(c2ccccn2)CC1,inactive
14,Clc1ccc(N/N=C/c2ccncc2)cc1Cl,inactive
15,CC(=O)[C@H]1CC[C@H]2[C@@H]3CC=C4C[C@@H](OS(=O)(=O)O)CC[C@]4(C)[C@H]3CC[C@]12C,inactive
16,COc1cc(/C=N/Nc2ccc(C(F)(F)F)cn2)ccc1O,inactive
17,Cc1nc(Nc2ccccc2)sc1C(=O)c1ccc(F)cc1,inactive
